APE1 inh: inhibitors of human APE1 endonuclease. P27695. recombinant APE1, TAMRA/BHQ-2 abasic DNA cleavage fluorescence. Potency, µM (highest dose often 65.8 µM), for the others: at the top dose activity change, negative = inhibition, most hits filed as inhibitors. hit rate 0.35% among 350,000. AID 2517;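 further: plate controls were vehicle for no effect and reference inhibitor for full effect; nearly all actives have a fitted effect of over 55% in size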
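Compound pre-exposure to 0.75 nM APE1, 15 min at ambient temperature. Reaction initiated with 50 nM TAMRA/BHQ-2 THF substrate, read immediately in kinetic mode, 525 nm excitation, 598 nm emission.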
KDM4E inh: inhibitors of human JMJD2E histone demethylase; hit rate 1.6% among 230,000; Potency, µM (series often up to 57.1 µM), for inactives: at the highest dose activity change, negative = inhibition, most hits filed as inhibitors; JMJD2E catalytic domain, FDH-coupled NADH fluorescence (FDH is formaldehyde dehydrogenase); B2RXH2; active means well fitted inhibition curve with a large enough effect, not every such curve was filed as active; inconclusive means small, poorly fitted or top-dose-only effect, or another doubt; inactive means no such curve, though single readings can be large or run the other way;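 further: 0% = wells with enzyme and -100% = buffer wells without enzyme; nearly all actives have a fitted effect of over 50% in size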
BLM helicase inh: inhibitors of human Bloom syndrome helicase BLM; P54132; recombinant BLM DNA unwinding, fluorescence dequenching; Potency, µM (top dose mostly 56.1 µM), for inactives: at the top dose activity change, negative = inhibition, most hits filed as inhibitors; hit rate 0.2% among 350,000;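 further: plate controls were vehicle for no effect and no enzyme for full effect; nearly all actives have a fitted effect of over 35% in size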
Target sequence (P54132 whole entry, looked up): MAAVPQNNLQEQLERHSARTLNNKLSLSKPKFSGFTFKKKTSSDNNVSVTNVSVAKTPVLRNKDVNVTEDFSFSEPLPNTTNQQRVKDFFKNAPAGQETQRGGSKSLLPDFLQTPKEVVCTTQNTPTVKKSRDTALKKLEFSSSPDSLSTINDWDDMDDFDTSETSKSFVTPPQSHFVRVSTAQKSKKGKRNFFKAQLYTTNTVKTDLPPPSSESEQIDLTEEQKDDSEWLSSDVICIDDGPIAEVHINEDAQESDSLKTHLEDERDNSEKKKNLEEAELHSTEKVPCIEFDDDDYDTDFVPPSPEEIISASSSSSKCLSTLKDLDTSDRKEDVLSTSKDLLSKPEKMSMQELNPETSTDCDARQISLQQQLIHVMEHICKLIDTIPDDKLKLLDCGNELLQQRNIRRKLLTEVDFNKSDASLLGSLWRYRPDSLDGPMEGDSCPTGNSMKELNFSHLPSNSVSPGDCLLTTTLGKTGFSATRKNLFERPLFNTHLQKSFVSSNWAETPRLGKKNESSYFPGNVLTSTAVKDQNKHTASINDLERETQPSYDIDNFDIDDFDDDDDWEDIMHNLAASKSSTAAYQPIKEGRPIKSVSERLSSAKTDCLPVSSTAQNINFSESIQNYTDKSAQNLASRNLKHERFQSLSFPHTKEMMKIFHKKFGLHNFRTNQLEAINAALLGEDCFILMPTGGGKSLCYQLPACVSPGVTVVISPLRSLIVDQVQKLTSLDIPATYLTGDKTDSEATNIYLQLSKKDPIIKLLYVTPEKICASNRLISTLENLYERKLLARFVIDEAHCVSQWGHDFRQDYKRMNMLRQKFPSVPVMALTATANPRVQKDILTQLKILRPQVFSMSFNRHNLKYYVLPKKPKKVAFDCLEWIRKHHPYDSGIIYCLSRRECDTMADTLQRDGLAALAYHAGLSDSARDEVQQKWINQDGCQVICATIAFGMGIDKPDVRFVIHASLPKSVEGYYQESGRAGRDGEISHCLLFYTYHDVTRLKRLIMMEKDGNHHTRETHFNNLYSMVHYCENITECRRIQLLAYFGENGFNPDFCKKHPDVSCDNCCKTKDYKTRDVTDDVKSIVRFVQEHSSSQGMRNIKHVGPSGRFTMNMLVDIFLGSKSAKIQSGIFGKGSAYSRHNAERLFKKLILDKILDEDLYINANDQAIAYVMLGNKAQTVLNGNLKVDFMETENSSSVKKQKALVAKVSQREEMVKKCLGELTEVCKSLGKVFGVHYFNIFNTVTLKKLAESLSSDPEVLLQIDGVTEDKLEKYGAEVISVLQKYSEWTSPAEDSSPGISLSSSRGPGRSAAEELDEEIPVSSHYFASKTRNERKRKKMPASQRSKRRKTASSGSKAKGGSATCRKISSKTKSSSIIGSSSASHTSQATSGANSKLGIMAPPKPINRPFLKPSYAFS
PKM2 activator: increases activity of human pyruvate kinase M2; Potency, µM (highest dose often 57.5 µM), without a hit: at the highest dose activation, actives largely listed as activators; hit rate 0.34% among 260,000; AID 1631; P14618; purified PKM2, Kinase-Glo ATP luminescence, activation; response scale: 0% is enzyme alone, no compound; further: nearly all actives have a fitted effect of over 55% in size
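Purified hPK-M2 (>95%) run at intermediate activity with 0.1 mM ADP and 0.5 mM PEP in 50 mM imidazole pH 7.2, KCl, MgCl2; 1 h room temperature. ATP formed read by Kinase-Glo luminescence; normalized to uninhibited and no-enzyme controls.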
RECQ1 inh-1: RECQ1 (human) helicase inhibition; P46063; RECQ1 DNA unwinding, red fluorescence kinetic read; AID 2549; hit rate 0.54% among 240,000; Potency, µM (series often up to 57.3 µM), without a hit: at the highest dose activity, negative = inhibition, usual class: inhibitors;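 further: plate controls were vehicle for no effect and no enzyme for full effect; nearly all actives have a fitted effect of over 30% in size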
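50 nM RECQ1T1 preincubated 15 min with compound in Tris pH 8.0 buffer with MgCl2, DTT, Tween-20 and 2.5 ug/ml poly(dI-dC); started with 200 nM TAMRA/BHQ-2 forked duplex and 2 mM ATP. Unwinding read as fluorescence (525/598 nm), two reads 2 h apart.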
RECQ1 conf: confirmation of human RECQ1 helicase inhibitors | hit rate 28% among 610 | shares compounds with RECQ1 inh-1 | AID 2708 | RECQ1 helicase DNA unwinding, fluorescence | Potency, µM (highest dose often 229 µM), for inactives: at the highest dose activity change, negative = inhibition, usual class: inhibitors; further: nearly all actives have a fitted effect of over 45% in size
ADP FP counter: ADP displacement flagged in RECQ1 inhibitor counter-screen; shares compounds with RECQ1 inh-1; ADP fluorescence polarization displacement counterscreen; Potency, µM (doses to about 228 µM), for inactives: top-dose activity change, negative = inhibition, most hits filed as inhibitors; hit rate 27% among 530; further: nearly all actives have a fitted effect of over 45% in size
RECQ1 inh-2: blocks human RECQ1 DNA unwinding; Potency, µM (series often up to 119 µM), inactives show at the top dose activity, negative = inhibition, usual class: inhibitors; recombinant RECQ1 DNA unwinding, red fluorescence; shares compounds with RECQ1 inh-1; hit rate 15% among 1,100; further: nearly all actives have a fitted effect of over 50% in size
Active calls of the source: *; i = inactive; ? = inconclusive; nt = no result given; [ ] = another dose, or the depositor's remark. This excerpt belongs to a sample that is enriched for hits. Unless noted, the call rests on the fitted dose curve; in most records, active means well fitted curve in the direction sought with a large enough effect; inconclusive means small, poorly fitted or top-dose-only effect, or another doubt; inactive means no such curve, though single readings can be large; an effect the other way counts as inactive or inconclusive. Unless noted, on the % scale 0 is the no-effect control and ±100 the full control effect; potency means the concentration at half of the fitted maximal effect.

SMILES	APE1 inh	KDM4E inh	BLM helicase inh	PKM2 activator	RECQ1 inh-1	RECQ1 conf	others
O=Nc1c(O)[nH]c2ccc(F)cc12	1.0%	3.4%	-2.2%	18.8%	-3.2%	nt
Cc1ccc(C(=O)c2cc([N+](=O)[O-])ccc2N2CCCCC2)c(C)c1	2.0%	-3.2%	-4.5%	-0.9%	1.58µM*	nt	RECQ1 inh-2=-13.8%
COc1ccc(-c2csc(N3CCN(c4cc(C)nc5ccccc45)CC3)n2)cc1OC	?	?	-4.6%	-29.8%	14.1µM*	-3.1%[114 µM]	ADP FP counter=?;RECQ1 inh-2=-11.5%
COC(=O)C1=C(C)N2C(=O)CSC2=NC1c1ccc2c(c1)OCO2 (stereo not drawn)	9.8%	-1.2%	-6.0%	20.7%	?	nt	RECQ1 inh-2=-16.4%
Cc1ccc2nc(NC(=O)C3CCN(S(=O)(=O)c4cc([N+](=O)[O-])ccc4Cl)CC3)sc2c1	?	-3.2%	-12.6%	-1.9%	31.6µM*	nt	RECQ1 inh-2=?
COc1ccc(CC(=O)Nc2ccc(S(=O)(=O)N3CCCC3)cc2)cc1OC	15.3%	nt	nt	nt	nt	nt
CCc1ccc(NC(=O)CSc2nc3ccsc3c(=O)n2CCCCCC(=O)O)cc1	-1.1%	6.9%	2.2%	-1.0%	i	10.2%	ADP FP counter=7.3%
CCN(c1ccc(OC)cc1)S(=O)(=O)c1ccc2c(c1)CCN2C(=O)CCC(=O)O	-0.7%	-1.4%	0.5%	-6.5%	-10.3%	8.7%	ADP FP counter=-12.4%
O=C(Nc1ccc(Cl)cc1Cl)c1cc(S(=O)(=O)N2CCC3(CC2)OCCO3)ccc1F	nt	nt	-8.8%	nt	nt	nt
Cc1cc(C)cc(SCc2noc(C(=O)NCC3CCCO3)c2C(=O)O)c1 (stereo not drawn)	-10.8%	-3.7%	-2.2%	0.4%	-8.2%	10.1%	ADP FP counter=?
COc1cccc(N2CCN(C(=O)CN3C(=O)COc4ccc(S(=O)(=O)N5CCC(C)CC5)cc43)CC2)c1	nt	nt	-5.2%	nt	nt	nt
Cc1cc(C)n2nc(C(=O)OCC(=O)c3cc(C)n(C)c3C)nc2n1	-9.6%	5.2%	-14.7%	3.1%	?	nt	RECQ1 inh-2=?
CCOc1ccc(N(C)S(=O)(=O)c2ccc3c(c2)C(C)(C)C(=O)N3C)cc1	nt	nt	-1.6%	nt	nt	nt
O=S(=O)(c1ccc(-c2nnc(SCc3nnc(-c4ccccc4)o3)o2)cc1)N1CCCC1	-2.9%	-1.2%	-0.6%	-0.5%	9.1%	8.5%	ADP FP counter=5.9%
CCn1c(SC(C)C(=O)O)nc2sc3c(c2c1=O)CCC3 (stereo not drawn)	?	-9.6%	-10.0%	-0.7%	?	nt	RECQ1 inh-2=?
O=C(COc1ccc2c(c1)CCC2)N1CCN(c2cccc(C(F)(F)F)c2)CC1	?	4.0%	-5.5%	7.6%	35.5µM*	nt	RECQ1 inh-2=-14.2%
O=C(O)CC(NC(=O)COc1ccc(Cl)cc1Cl)C(=O)O (stereo not drawn)	1.7%	1.4%	0.6%	-3.8%	14.5%	15.4%	ADP FP counter=4.6%
CC1CCc2nc3ccc(S(=O)(=O)N4CCC(C(=O)N5CCCCC5)CC4)cc3c(C(=O)O)c2C1 (stereo not drawn)	-2.4%	-15.6%	1.7%	-3.6%	-3.6%	nt
CCOC(=O)c1cnc2cc(C(F)(F)F)ccc2c1Nc1ccc(F)cc1F	nt	nt	-7.3%	nt	nt	nt
CCOc1nc(-c2ccccc2)ccc1-c1noc(-c2ccc(C)cc2)n1	nt	nt	6.3%	nt	nt	nt
O=C1N[C@@H](Cc2ccccc2)C(=O)N2CCCC12 (stereo partly drawn)	7.9%	nt	3.6%[120 µM]	nt	-11.0%[126 µM]	nt
c1ncc(CCCC2CCNCC2)[nH]1	-3.3%	nt	3.6%	nt	11.7%	nt
CC[C@H](C)[C@H](NC(=O)[C@H](Cc1ccc(O)cc1)NC(=O)[C@@H](NC(=O)[C@H](CCCN=C(N)N)NC(=O)[C@@H](N)CC(=O)O)C(C)C)C(=O)N[C@@H](Cc1cnc[nH]1)C(=O)N1CCC[C@H]1C(=O)O	-0.7%	nt	-1.7%	nt	-4.7%	nt
Nc1nn2cc(-c3ccc(Br)cc3)nc2c2ccccc12	5.6%	?	-13.1%	-7.8%	?	nt	RECQ1 inh-2=?
O=C(O)CCSc1nnc(COc2ccc([N+](=O)[O-])cc2)n1-c1ccccc1	-1.5%	-33.7%	-4.3%	-2.1%	-0.6%	-0.2%	ADP FP counter=2.3%
SMILES	APE1 inh	KDM4E inh	BLM helicase inh	PKM2 activator	RECQ1 inh-1	RECQ1 conf	others
CCC1=NN2C(=N)/C(=C/c3cc(C)n(Cc4ccccc4)c3C)C(=O)N=C2S1	-4.9%	?	-8.9%	-0.7%	-19.6%	nt
O=C(CC1N=C2c3ccccc3N=C(SCc3ccc(Cl)cc3)N2C1=O)NCc1ccco1 (stereo not drawn)	13.2%	?	-13.6%	21.4%	?	nt	RECQ1 inh-2=?
O=C(NC(Cc1ccccc1)C(=O)O)/C(=C/c1ccccc1)NC(=O)c1cccc(Br)c1 (stereo not drawn)	3.7%	4.3%	-9.0%	0.0%	-3.0%	10.5%	ADP FP counter=?
CCOC(=O)N1CCC(NC(=O)c2cccc3c2C(=O)N(c2ccc(OC)cc2)C3)CC1	?	?	?	14.1%	11.2µM*	14.1µM*	ADP FP counter=6.5%[91.9 µM]
Cc1cc(/C=N/Nc2ccc([N+](=O)[O-])cn2)c(C)n1-c1ccc(C(=O)O)cc1	?	-19.2%	?	7.4%	17.8µM*	?
N=C1/C(=C\c2coc3ccc(O)cc3c2=O)C(=O)N=C2SC=CN12	1.5%	-0.3%	-27.6%	28.2µM*	25.1µM*	nt	RECQ1 inh-2=56.2µM*
O=S(=O)(c1ccccc1)n1c(C(O)c2ccccn2)cc2ccccc21 (stereo not drawn)	0.0%	-3.5%	-1.6%	13.4%	?	nt	RECQ1 inh-2=-12.9%
C/C(=N/NC(=O)c1cc(-c2cccc([N+](=O)[O-])c2)n[nH]1)c1cccc(O)c1	7.2%	1.6%	-5.5%	-8.4%	-5.5%	nt
CSC1=NSC2=NC(=O)/C(=C\c3coc4ccccc4c3=O)C(=N)N12	-9.7%	?	-11.9%	15.8%	-3.2%	nt
CC(C)CCCC(C)C1CC(=O)C2=C3CCC4CC(O)CCC4(C)C3CCC21C (stereo not drawn)	nt	nt	-13.2%	nt	nt	nt
NC(N)=NN=C(/C=C/c1ccc([N+](=O)[O-])o1)/C=C/c1ccc([N+](=O)[O-])o1	nt	nt	-4.2%	nt	nt	nt
Cc1cc(OCC(F)(F)C(F)(F)C(F)(F)C(F)(F)C(F)(F)C(F)F)nc(N)n1	2.3%	-6.0%	-21.0%	-4.0%	28.2µM*	nt	RECQ1 inh-2=-19.7%
Cc1cc(/C=C2\C(=N)N3N=C(c4ccco4)SC3=NC2=O)c(C)n1Cc1ccccc1	-5.0%	?	-23.5%	-3.1%	?	nt	RECQ1 inh-2=?
Cc1cc2nc3ccc(=[N+](C)C)cc-3sc2cc1N	?	14.1µM*	15.8µM*	-12.3%	15.8µM*	3.55µM*	ADP FP counter=7.08µM*;RECQ1 inh-2=15.8µM*
O=c1c2c(-c3ccco3)csc2nc(SCc2cn3cccnc3n2)n1-c1ccccc1	-1.7%	?	-11.2%	?	12.6µM*	nt	RECQ1 inh-2=-22.5%
CCN1C(C)=C(C(=O)OC(C)C)C(c2ccccc2Cl)C(C(=O)O)=C1C(=O)O (stereo not drawn)	?	nt	1.0%	nt	11.0%	nt
COc1ccc2c(c1)CCc1c(C(=O)N(C)c3ccccc3)noc1-2	-1.6%	-5.0%	-3.2%	2.2%	4.47µM*	6.5%[114 µM]	ADP FP counter=?;RECQ1 inh-2=-12.2%
